The values below come from PubChem BioAssay.

The structures appear in SMILES notation. Inconclusive results are not listed. Activity calls are given as the source filed them.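 How the source made its calls, unless noted: active means percent response above a set limit, the screen-wide mean plus 3 SD (cut at about 130% in these data); inactive means the rest.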

Test [1] can be described thus: yeast TOR pathway RPL19A-GFP modulators, primary screen, cell-based, S. cerevisiae, multiplex flow cytometry (AID 1862; in the data active means percent of DMSO control GFP below about 86%;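 further: lower values mimic rapamycin by blocking the RPL19A rise seen in DMSO cells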). The conditions noted are these: S. cerevisiae RPL19A-GFP strain, flow cytometry fluorescence, 3 h; at 10 µM; stronger effect = lower value. Background: A flow cytometer gives signals particle by particle.
Test [2] in a line: modulators of MEP2-GFP levels in yeast, primary screen, S. cerevisiae, multiplex flow cytometry (AID 1867;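 active means GFP response, as percent of the DMSO control, above the screen-wide mean plus 3 SD, about 139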;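 further: median GFP channel fluorescence of barcode-gated MEP2-GFP cells measured by flow cytometry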). The conditions noted are these: S. cerevisiae MEP2-GFP strain, 3 h, at 10 µM, stronger effect = higher value, 100% means same as DMSO wells.
Test [3] in a line: modulators of CIT2-GFP expression in yeast, primary screen, S. cerevisiae, GFP fusion, multiplex flow cytometry (AID 1870).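 Further: barcoded CIT2-GFP strain pooled with four other GFP strains with rapamycin as positive control; median GFP fluorescence per well over plate mean of DMSO wells so 100% = DMSO.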 The conditions noted are these: 3 h, at 10 µM, stronger effect = higher value.
The nature of test [4]: modulators of LAP4-GFP expression in yeast, primary screen, S. cerevisiae, multiplex flow cytometry (AID 1873;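 active means GFP signal, as percent of the solvent control, above the screen mean plus 3 SD, about 149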). The conditions noted are these: 3 h, at 10 µM, stronger effect = higher value.
The nature of test [5]: modulators of AGP1-GFP expression in yeast TOR pathway, primary screen, cell-based, multiplex flow cytometry, S. cerevisiae (AID 1887;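 active means GFP signal above the screen-wide mean plus 3 SD, that is over about 124.5% of the solvent control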;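 further: AGP1-GFP fusion strain of S. cerevisiae within a five-strain barcoded multiplex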). The following applies: 3 h, at 10 µM, stronger effect = higher value.
The nature of test [6]: inhibitors of CD8+ T cell-vesicle binding, pilot screen, LFA-1/ICAM-1 modulator project, MLPCN validation set, flow cytometry (AID 2523;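 active means response below a set limit, under 55% cells CD8-positive and vesicle-bound, and CD8 cells' 90th-percentile brightness under 279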;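 on vesicle binding response: mean PE anti-B7-1 fluorescence of CD8+ cells relative to row control; 100% = QL9-loaded vesicles with DMSO vehicle in the same plate row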). The conditions noted are these: 2C mouse CD8+ T cells, at 7 µM, stronger effect = lower value; double positive events: measured here: CD8+/vesicle+ event percentage.
Test [7] concerns the target Integrin beta-1 (Homo sapiens) + Integrin alpha-4 (Homo sapiens) (UniProt P13612+P05556). The test can be described thus: inhibition of HUTS-21 binding to VLA-4, pilot screen, VLA-4 allosteric modulator project, U937 cells, HUTS-21 mAb, flow cytometry, validation set (AID 2674;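 active means inhibition above 50%, about 3 SD of the validation set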;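 further: antibody binding induced by the VLA-4 ligand LDV present at three times its Kd; 0% = LDV ligand with antibody and no compound and 100% = antibody without LDV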). The conditions noted are these: HUTS-21 LIBS mAb binding, at 6.7 µM, stronger effect = higher value, binding induced by LDV ligand.

The nature of test [8]: superoxide lowering in aged yeast cells, pilot screen, validation compound set (AID 2706;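 active means superoxide response below 65% of plate, a cut near 3 SD across the whole screen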;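 further: yeast exposed to compound for one week at 30 degrees C before staining; 100% = mean of all compound wells on the same plate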). The following applies: S. cerevisiae aging, superoxide DHE fluorescence; at 10 µM; stronger effect = lower value.
Test [9] has as its target Beta-adrenergic receptor kinase 1 (Homo sapiens) (UniProt P25098). The test can be described thus: GRK2 binders displacing RNA aptamer, biochemical, validation, human GRK2, bead flow cytometry (AID 488806;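 active means aptamer binding inhibition above 30%, about 3 SD of noise from non-fluorescent compounds; inactive means inhibition at or below 30%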). The conditions noted are these: bead-bound GRK2, FAM-aptamer displacement, at 10 µM, stronger effect = higher value.
The target in test [10] is Beta-2 adrenergic receptor (Homo sapiens) (UniProt P07550). The test can be described thus: beta2AR agonists driving receptor internalization, pilot screen, cell-based, FAP fluorogen, flow cytometry, validation set (AID 504459;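 active means percent response above 42, roughly 3 SD of non-fluorescent test compounds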;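 further: agonist-driven loss of surface beta2AR via internalization measured by FAP dye flow cytometry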). The following applies: Am2.2-beta2AR cells, FAP surface receptor flow cytometry; at 10 µM; stronger effect = higher value.
For test [11], the target named is AP-2 complex subunit beta (Homo sapiens) (UniProt P63010). Nature of the test: inhibitors of arrestin peptide binding to AP2, pilot screen, biochemical, validation set, GST-AP2 beads, flow cytometry (AID 504541;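 active means inhibition above 54%, about 3 SD of non-fluorescent compounds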;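 further: AP2 carries R879A mutation and is captured from E. coli lysate; bead-bound FITC arrestin peptide fluorescence measuring arrestin peptide binding to AP2; 0% = DMSO wells and 100% = excess unlabeled arrestin peptide control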). The following applies: FITC arrestin peptide, at 10 µM, stronger effect = higher value, AP2 beta2 appendage fragment, R879A mutant.
Test [12] can be described thus: yeast V-ATPase proton transport modulators, S. cerevisiae, pHLuorin, HTS validation (AID 504600; in the data active means response above about 15%;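 further: plate controls were DMSO for no effect and reference compound for full effect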). The conditions noted are these: S. cerevisiae pHLuorin cytosolic pH, at 10 µM, stronger effect = higher value.
Test [13] deals with anti-desmoglein-3 scFv antibody binding to human DSG3. The test can be described thus: inhibitors of anti-DSG3 scFv binding to DSG3, pilot screen, biochemical, validation compound set, bead-based, flow cytometry (AID 588368;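 active means binding below the plate cutoff, the plate median minus 3 SD, with a reading above zero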;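 further: signal is the median channel fluorescence of bead-bound GFP antibody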). The following applies: Protein G beads, DSG3-Fc, scFv-GFP binding, at 10 µM, stronger effect = lower value.
The nature of test [14]: inhibitors of fungal efflux pumps CDR1, CDR2, MDR1, pilot screen, validation compound set, multiplex, phenotypic (AID 588506;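 active means efflux inhibition above 0.42, the validation set average plus 4 SD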;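 further: Nile Red retained in cells so higher fluorescence means more efflux inhibition; 0 = negative control wells and 1 = enniatin B 25 µM full block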). The following applies: S. cerevisiae pump-expressing triplex, Nile Red efflux flow cytometry; at 10 µM; stronger effect = higher value; the pumps come from Candida albicans.
Test [15] concerns the target ATP-binding cassette sub-family B member 6 (Homo sapiens) (UniProt Q9NP58). The test can be described thus: ABCB6 transporter inhibitors, pilot screen, K562-ABCB6 cells, flow cytometry, validation set (AID 588550;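 active means inhibition above the screen-wide mean plus 3 SD, about 51%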;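 further: 0% = DMSO wells and 100% = benzethonium chloride 70 µM positive control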). The conditions noted are these: K562-ABCB6 porphyrin accumulation, 1 h, at 10 µM, stronger effect = higher value.
The nature of test [16]: promoters of myeloid differentiation in arrested cells, primary screen, cell-based, GFP/MAC1 double positive, flow cytometry, validation set (AID 588685;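 active means differentiation response of at least 50%, scaled between solvent and reference control, from cells with both markers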;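 further: compound exposure lasts four days before antibody staining and flow analysis; 0% = DMSO wells and 100% = 5 µM fulvestrant positive control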). The conditions noted are these: ER-HoxA9 marrow cells, stronger effect = higher value, normalized: vehicle 0, fulvestrant 100.

Sequence of Integrin beta-1 (Homo sapiens) + Integrin alpha-4 (Homo sapiens) (P05556 whole entry, looked up): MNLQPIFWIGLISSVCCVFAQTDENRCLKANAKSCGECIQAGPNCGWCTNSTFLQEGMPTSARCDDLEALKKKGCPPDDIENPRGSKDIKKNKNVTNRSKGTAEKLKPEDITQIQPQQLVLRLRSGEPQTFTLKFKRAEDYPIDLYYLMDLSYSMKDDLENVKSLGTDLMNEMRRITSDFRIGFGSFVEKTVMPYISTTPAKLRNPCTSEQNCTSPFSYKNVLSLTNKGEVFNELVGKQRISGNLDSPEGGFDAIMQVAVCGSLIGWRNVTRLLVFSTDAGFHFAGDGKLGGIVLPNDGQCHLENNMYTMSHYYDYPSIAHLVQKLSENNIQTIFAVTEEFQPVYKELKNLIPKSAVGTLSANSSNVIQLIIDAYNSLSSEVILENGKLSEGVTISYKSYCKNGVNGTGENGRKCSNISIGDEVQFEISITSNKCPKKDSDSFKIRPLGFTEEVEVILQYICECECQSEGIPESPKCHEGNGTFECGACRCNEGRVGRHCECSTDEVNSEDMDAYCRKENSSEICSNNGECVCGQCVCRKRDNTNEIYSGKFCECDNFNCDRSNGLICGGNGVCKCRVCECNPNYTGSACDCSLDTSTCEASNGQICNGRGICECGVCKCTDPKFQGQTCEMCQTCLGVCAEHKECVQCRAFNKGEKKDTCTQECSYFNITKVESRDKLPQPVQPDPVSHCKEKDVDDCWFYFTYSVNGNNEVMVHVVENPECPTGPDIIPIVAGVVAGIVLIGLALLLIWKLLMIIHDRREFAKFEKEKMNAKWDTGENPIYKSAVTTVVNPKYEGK
Sequence of Integrin beta-1 (Homo sapiens) + Integrin alpha-4 (Homo sapiens) (P13612 whole entry, looked up): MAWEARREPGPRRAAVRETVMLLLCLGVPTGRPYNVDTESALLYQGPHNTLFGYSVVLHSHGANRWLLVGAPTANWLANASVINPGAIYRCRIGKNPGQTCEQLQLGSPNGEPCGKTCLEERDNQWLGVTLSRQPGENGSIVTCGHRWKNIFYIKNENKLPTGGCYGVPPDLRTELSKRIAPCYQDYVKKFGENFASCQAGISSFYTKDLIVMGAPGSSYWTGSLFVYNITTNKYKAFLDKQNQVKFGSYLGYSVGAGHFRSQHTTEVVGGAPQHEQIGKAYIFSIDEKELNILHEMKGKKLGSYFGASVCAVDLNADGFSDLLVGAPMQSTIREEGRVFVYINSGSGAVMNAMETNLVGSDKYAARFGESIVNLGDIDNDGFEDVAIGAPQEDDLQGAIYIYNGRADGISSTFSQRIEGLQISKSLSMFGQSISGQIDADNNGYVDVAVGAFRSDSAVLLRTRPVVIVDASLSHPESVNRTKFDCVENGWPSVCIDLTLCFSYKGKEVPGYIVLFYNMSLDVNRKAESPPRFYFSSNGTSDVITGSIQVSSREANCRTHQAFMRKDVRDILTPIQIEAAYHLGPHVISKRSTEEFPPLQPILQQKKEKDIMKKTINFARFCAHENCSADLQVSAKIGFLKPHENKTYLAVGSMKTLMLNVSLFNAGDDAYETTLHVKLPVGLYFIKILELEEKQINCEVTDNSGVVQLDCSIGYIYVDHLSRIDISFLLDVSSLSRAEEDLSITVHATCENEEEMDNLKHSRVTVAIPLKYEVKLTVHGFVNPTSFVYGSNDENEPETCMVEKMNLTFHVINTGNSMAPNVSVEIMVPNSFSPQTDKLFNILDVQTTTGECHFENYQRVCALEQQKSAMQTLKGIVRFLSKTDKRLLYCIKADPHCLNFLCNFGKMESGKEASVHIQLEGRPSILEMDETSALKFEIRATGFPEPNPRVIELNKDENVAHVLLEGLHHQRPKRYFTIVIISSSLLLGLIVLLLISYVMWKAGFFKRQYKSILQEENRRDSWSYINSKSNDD
Sequence of Beta-adrenergic receptor kinase 1 (Homo sapiens) (P25098 whole entry, looked up): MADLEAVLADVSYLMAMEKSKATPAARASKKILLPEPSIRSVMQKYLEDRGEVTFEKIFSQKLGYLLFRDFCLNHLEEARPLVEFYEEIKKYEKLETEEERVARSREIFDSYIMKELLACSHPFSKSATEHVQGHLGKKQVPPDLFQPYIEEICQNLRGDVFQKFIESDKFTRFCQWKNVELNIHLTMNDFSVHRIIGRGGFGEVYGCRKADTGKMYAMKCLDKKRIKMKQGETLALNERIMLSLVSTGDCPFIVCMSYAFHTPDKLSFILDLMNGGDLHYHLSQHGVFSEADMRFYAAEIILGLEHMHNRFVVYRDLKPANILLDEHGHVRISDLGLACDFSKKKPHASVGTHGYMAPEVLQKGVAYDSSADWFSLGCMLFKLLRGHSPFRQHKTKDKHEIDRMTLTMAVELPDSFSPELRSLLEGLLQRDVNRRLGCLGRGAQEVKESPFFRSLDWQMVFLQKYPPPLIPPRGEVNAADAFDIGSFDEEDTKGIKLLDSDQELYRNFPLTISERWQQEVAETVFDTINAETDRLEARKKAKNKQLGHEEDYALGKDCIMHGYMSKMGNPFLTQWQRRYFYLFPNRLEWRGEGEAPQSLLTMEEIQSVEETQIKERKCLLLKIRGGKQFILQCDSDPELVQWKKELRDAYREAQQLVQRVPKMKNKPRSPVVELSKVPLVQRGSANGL
Sequence of AP-2 complex subunit beta (Homo sapiens) (P63010 whole entry, looked up, the tested form may be a part, one chain of several): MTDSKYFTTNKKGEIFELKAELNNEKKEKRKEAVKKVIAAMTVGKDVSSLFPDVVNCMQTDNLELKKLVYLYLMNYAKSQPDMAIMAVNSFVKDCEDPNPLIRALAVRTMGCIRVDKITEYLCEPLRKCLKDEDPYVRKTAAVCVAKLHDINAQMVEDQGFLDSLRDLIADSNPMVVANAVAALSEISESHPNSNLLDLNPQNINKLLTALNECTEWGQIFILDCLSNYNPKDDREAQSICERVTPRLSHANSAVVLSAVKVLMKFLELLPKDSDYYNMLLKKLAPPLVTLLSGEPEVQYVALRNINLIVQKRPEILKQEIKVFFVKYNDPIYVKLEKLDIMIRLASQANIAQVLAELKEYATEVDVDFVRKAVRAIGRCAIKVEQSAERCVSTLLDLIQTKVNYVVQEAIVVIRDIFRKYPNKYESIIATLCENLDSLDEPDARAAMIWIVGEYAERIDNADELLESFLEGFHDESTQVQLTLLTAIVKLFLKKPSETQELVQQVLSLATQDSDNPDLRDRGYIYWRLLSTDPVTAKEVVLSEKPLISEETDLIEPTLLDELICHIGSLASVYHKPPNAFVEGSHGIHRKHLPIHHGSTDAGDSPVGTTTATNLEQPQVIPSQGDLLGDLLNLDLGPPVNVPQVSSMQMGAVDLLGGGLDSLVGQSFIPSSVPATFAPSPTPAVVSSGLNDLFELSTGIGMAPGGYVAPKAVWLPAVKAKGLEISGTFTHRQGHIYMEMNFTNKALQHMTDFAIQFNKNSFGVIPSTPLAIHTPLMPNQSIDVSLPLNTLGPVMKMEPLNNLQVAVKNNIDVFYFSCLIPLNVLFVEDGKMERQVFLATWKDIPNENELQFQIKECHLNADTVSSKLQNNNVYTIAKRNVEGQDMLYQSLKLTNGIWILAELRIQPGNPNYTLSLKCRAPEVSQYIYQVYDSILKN
Sequence of ATP-binding cassette sub-family B member 6 (Homo sapiens) (Q9NP58 whole entry, looked up): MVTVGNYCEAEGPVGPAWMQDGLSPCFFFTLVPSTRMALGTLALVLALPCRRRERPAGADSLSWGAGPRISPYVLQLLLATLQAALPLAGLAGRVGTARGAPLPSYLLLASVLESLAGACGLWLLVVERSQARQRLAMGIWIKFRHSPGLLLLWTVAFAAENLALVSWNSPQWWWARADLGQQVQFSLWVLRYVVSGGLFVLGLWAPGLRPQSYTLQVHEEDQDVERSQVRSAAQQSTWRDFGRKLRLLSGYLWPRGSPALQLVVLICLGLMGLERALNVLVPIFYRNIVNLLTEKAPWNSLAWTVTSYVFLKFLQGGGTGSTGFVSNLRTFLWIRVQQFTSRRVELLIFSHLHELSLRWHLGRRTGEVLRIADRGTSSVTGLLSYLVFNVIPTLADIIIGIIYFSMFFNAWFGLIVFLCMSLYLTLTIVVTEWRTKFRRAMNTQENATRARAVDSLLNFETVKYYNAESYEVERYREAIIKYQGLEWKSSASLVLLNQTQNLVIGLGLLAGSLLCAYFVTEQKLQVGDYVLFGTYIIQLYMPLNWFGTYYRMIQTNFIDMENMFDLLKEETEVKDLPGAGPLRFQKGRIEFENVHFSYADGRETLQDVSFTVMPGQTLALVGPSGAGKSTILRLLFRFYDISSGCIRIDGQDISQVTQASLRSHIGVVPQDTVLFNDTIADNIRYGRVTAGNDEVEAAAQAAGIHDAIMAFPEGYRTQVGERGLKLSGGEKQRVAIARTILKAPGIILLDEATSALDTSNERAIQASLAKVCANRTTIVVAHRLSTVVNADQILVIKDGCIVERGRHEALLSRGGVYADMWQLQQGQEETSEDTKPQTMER
Sequence of Beta-2 adrenergic receptor (Homo sapiens) (P07550 whole entry, looked up): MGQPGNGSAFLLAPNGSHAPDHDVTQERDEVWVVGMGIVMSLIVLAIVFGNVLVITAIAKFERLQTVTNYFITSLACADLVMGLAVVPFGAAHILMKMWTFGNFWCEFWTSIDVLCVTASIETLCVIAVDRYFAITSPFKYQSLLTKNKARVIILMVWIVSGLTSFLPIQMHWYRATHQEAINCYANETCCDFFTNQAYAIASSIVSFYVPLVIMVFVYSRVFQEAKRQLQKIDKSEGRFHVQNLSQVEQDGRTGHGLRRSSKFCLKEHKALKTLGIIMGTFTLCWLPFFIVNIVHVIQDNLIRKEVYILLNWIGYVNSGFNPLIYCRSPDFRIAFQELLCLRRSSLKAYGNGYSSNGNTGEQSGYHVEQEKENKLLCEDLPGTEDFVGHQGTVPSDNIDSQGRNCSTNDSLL

Consider `CC(C)(C)C(=O)NC(=S)NNC(=O)c1ccncc1`, for which the percent of DMSO control GFP in [1] is 98.2% (inactive). Also, the values for the GFP response vs DMSO in test [2] and in test [4] were 104% (inactive) and 127% (inactive), respectively. The percent response of DMSO control in test [3] was 101% (inactive). The GFP response, % of DMSO in test [5] was 109% (inactive). The compound also returned a double positive events in test [6] of 57.3%. Also, the vesicle binding response in [6] is 185% (inactive). The inhibition in [7] is -7.08% (inactive); in test [11] it was -3.36% (inactive); in test [15], -5% (inactive). Further, the superoxide response (% of plate) in test [8] was 88.6% (inactive). Also, the aptamer binding inhibition in test [9] was -5% (inactive). Also, the response is -25% (inactive) in [10] and 2.56% (inactive) in test [12]. Besides, in test [13], the binding (% of control) was 105% (inactive). For the same compound, the efflux inhibition (fraction of control) in [14] was -0.04 (inactive). Also, the differentiation response in test [16] was -7.94% (inactive).
As for `CN(CCO)CC(O)Cn1cnc2c1c(=O)n(C)c(=O)n2C` (stereo not given) (tested in a mixture with another compound), the percent of DMSO control GFP in test [1] is 101% (inactive). Also, the GFP response vs DMSO in test [2] is 109% (inactive); in [4], 106% (inactive). Moreover, in test [3], the percent response of DMSO control was 100% (inactive). Further, the GFP response, % of DMSO in [5] was 112% (inactive). Further, the double positive events in test [6] amounted to 62.5%. In addition, the vesicle binding response in test [6] was 211% (inactive). Also, the inhibition is 14.2% (inactive) in test [7], -3.41% (inactive) in test [11] and 7% (inactive) in test [15]. For the same compound, in test [8], the superoxide response (% of plate) was 93.2% (inactive). Besides, in test [9], the aptamer binding inhibition is -1% (inactive). The response in test [10] is -18.1% (inactive); in test [12] it was -1.98% (inactive). Also, the binding (% of control) in [13] is 103% (inactive). Moreover, in test [14], the efflux inhibition (fraction of control) was -0.09 (inactive). The differentiation response in test [16] was -3.02% (inactive).
Regarding `COc1cc2nc(-c3ccccc3)nc(N3CCCC3)c2cc1OC`, the percent of DMSO control GFP in test [1] was 104% (inactive). The results for the GFP response vs DMSO in test [2] and in test [4] were 98.3% (inactive) and 82.2% (inactive), respectively. Besides, the percent response of DMSO control in test [3] is 107% (inactive). In [5], the GFP response, % of DMSO was 104% (inactive). In test [6], this compound came in with a double positive events of 68.2%. In addition, in [6], the vesicle binding response is 459% (inactive). The inhibition in [7] is -36.8% (inactive); in test [11], -3.58% (inactive); in test [15], 11% (inactive). Also, the superoxide response (% of plate) in [8] is 85.3% (inactive). Further, the aptamer binding inhibition in test [9] is 6% (inactive). In addition, the values for the response in test [10] and in test [12] were -10% (inactive) and 2.32% (inactive), respectively. For the same compound, the binding (% of control) in test [13] was 98.2% (inactive). Moreover, the efflux inhibition (fraction of control) in test [14] is -0.07 (inactive). Besides, the differentiation response in test [16] was -1.71% (inactive).
Consider `Cc1nnc(SCC2=C(C(=O)O)N3C(=O)[C@@H](NC(=O)Cn4cnnn4)[C@H]3SC2)s1`, for which the percent of DMSO control GFP in test [1] is 100% (inactive). The GFP response vs DMSO in test [2] is 104% (inactive); in test [4] it was 114% (inactive). In addition, in [3], the percent response of DMSO control is 100% (inactive). Moreover, the GFP response, % of DMSO in test [5] is 112% (inactive). In addition, the double positive events in [6] was 61.6%. In test [6], the vesicle binding response was 282% (inactive). Moreover, the inhibition in test [7] is 15.9% (inactive); in test [11] it was 6.15% (inactive); in test [15] it was 1% (inactive). Besides, in [8], the superoxide response (% of plate) was 98.1% (inactive). Moreover, the aptamer binding inhibition in test [9] is -1% (inactive). In addition, the response in test [10] was -26.4% (inactive); in test [12], -5.74% (inactive). Also, the binding (% of control) in [13] was 93.4% (inactive). Moreover, the efflux inhibition (fraction of control) in test [14] is -0.13 (inactive). Also, the differentiation response in test [16] is -7.94% (inactive).
With `CC(C)Oc1ccc(C2CC(=O)N(c3ccc(C(=O)O)cc3)C2=O)cc1` (stereo not given), in test [1], the percent of DMSO control GFP was 98.1% (inactive). The figures for the GFP response vs DMSO in test [2] and in test [4] were 97.6% (inactive) and 137% (inactive), respectively. Also, the percent response of DMSO control in [3] was 105% (inactive). The GFP response, % of DMSO in test [5] is 122% (inactive). Also, the double positive events in test [6] worked out at 57.7%. Further, the vesicle binding response in test [6] is 178% (inactive). Besides, the inhibition was 3.14% (inactive) in test [7], -15% (inactive) in [11] and -1% (inactive) in test [15]. Besides, the superoxide response (% of plate) in test [8] was 135% (inactive). For the same compound, the aptamer binding inhibition in [9] was -4% (inactive). The response in test [10] is -19.8% (inactive); in test [12], -1.38% (inactive). In addition, in [13], the binding (% of control) is 105% (inactive). Also, the efflux inhibition (fraction of control) in [14] was -0.04 (inactive). Further, the differentiation response in [16] was -9.91% (inactive).

What is called inhibition is the drop in the measured response relative to a control, in per cent.
